This note sets out measurements from PubChem BioAssay (Tox21).

Structures are written as SMILES. Values joined by “and” are separate entries in the source; they are usually repeats but may differ in a detail not shown here. Equal entries are not always repeated. Records with an inconclusive call do not appear. Active and inactive are the calls of the source. Unless noted, the call rests on the fitted dose curve; in most records, active means well fitted curve in the direction sought with a large enough effect in the repeat runs; inconclusive means weak or mixed curves; inactive means no such curve, though single readings can be large; an effect the other way counts as inactive or inconclusive.

The nature of assay [1]: qHTS assay to identify small molecule antagonists of the glucocorticoid receptor (GR) signaling pathway - cell viability counter screen (AID 720693). Further: nearly all actives have a fitted effect of over 55% in size.
The nature of assay [2]: qHTS assay for identifying genotoxic compounds that show differential cytotoxicity against isogenic chicken DT40 cell lines with known DNA damage response pathways - wild type cell line (AID 743012). Further: nearly all actives have a fitted effect of over 60% in size. Further: potency means the concentration at half of the fitted maximal effect. In a few lines: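 300 wt DT40 cells/well; cpd (DMSO) pintool-transferred after ~0.5 h at 37 C/5% CO2; 40 h incubation; CellTiter-Glo added, 30 min RT; luminescence read.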
Assay [3] is described as follows: qHTS assay for identifying genotoxic compounds that show differential cytotoxicity against isogenic chicken DT40 cell lines with known DNA damage response pathways - Rev3 mutant cell line (AID 743014). Further: nearly all actives have a fitted effect of over 55% in size. Further: potency means the concentration at half of the fitted maximal effect.
The nature of assay [4]: qHTS assay for identifying genotoxic compounds that show differential cytotoxicity against isogenic chicken DT40 cell lines with known DNA damage response pathways - Rad54/Ku70 mutant cell line (AID 743015). Further: nearly all actives have a fitted effect of over 60% in size. Further: potency means the concentration at half of the fitted maximal effect.
The nature of assay [5]: qHTS assay to identify small molecule antagonists of the androgen receptor (AR) signaling pathway - cell viability counter screen (AID 743033; further: nearly all actives have a fitted effect of over 45% in size; further: potency means the concentration at half of the fitted maximal effect).
The nature of assay [6]: qHTS assay to identify small molecule antagonists of the androgen receptor (AR) signaling pathway using the MDA cell line - cell viability counter screen (AID 743041; further: nearly all actives have a fitted effect of over 45% in size). In a few lines:
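Compound exposure lasted 16 h at 37C in MDA-kb2 AR-luc cells stimulated with R1881. Protease-based CellTiter-Fluor reagent was applied for the final 30 min and fluorescence measured.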

For assay [7], the target named is Androgen receptor (Homo sapiens) (UniProt P10275). As to the kind of experiment: qHTS assay to identify small molecule antagonists of the androgen receptor (AR) signaling pathway (AID 743035; active means well fitted inhibition curve with a large enough effect in the signal ratio in the repeat runs, not every such curve was filed as active; the % refers to the signal ratio; further: potency means the concentration at half of the fitted maximal effect). In a few lines:
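In this cell-based reporter screen, compounds were tested in concentration series against R1881-activated HEK293 cells expressing beta-lactamase under UAS control; after 16 h at 37C, FRET substrate was added and fluorescence read 2 h later.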

The target is the same in assay [8]. Description: qHTS assay to identify small molecule agonists of the androgen receptor (AR) signaling pathway (AID 743036; active means well fitted activation curve with a large enough effect in the signal ratio in the repeat runs, with a control signal flat, not every such curve was filed as active; the % refers to the signal ratio). The procedure, abridged: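 AR-bla HEK293 cells, 2,000/well; 4 h preincubation 37C/5% CO2; compound (DMSO) 16 h at 37C; LiveBLAzer B/G FRET substrate 2 h RT; fluorescence intensity read-out.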
Assay [9] shares this target. As to the kind of experiment: qHTS assay to identify small molecule agonists of the androgen receptor (AR) signaling pathway using the MDA cell line (AID 743040; further: nearly all actives have a fitted effect of over 20% in size). The procedure, abridged: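 Testing was done with the MDA-kb2 AR-luc line, a human breast carcinoma stably transfected with MMTV-luciferase containing AR and GR response elements. Cells were exposed 16 h at 37C before ONE-Glo luminescence detection.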

The target is the same in assay [10]. As to the kind of experiment: qHTS assay to identify small molecule antagonists of the androgen receptor (AR) signaling pathway using the MDA cell line (AID 743042; further: nearly all actives have a fitted effect of over 55% in size; further: potency means the concentration at half of the fitted maximal effect). In a few lines: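 MDA-kb2 breast carcinoma cells carrying MMTV-luciferase (AR/GR responsive) were co-treated with compounds and the agonist R1881 for 16 h at 37C. Inhibition read as ONE-Glo luminescence; CellTiter-Fluor fluorescence measured in parallel for cytotoxicity.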

Sequence of Androgen receptor (Homo sapiens) (P10275 whole entry, looked up): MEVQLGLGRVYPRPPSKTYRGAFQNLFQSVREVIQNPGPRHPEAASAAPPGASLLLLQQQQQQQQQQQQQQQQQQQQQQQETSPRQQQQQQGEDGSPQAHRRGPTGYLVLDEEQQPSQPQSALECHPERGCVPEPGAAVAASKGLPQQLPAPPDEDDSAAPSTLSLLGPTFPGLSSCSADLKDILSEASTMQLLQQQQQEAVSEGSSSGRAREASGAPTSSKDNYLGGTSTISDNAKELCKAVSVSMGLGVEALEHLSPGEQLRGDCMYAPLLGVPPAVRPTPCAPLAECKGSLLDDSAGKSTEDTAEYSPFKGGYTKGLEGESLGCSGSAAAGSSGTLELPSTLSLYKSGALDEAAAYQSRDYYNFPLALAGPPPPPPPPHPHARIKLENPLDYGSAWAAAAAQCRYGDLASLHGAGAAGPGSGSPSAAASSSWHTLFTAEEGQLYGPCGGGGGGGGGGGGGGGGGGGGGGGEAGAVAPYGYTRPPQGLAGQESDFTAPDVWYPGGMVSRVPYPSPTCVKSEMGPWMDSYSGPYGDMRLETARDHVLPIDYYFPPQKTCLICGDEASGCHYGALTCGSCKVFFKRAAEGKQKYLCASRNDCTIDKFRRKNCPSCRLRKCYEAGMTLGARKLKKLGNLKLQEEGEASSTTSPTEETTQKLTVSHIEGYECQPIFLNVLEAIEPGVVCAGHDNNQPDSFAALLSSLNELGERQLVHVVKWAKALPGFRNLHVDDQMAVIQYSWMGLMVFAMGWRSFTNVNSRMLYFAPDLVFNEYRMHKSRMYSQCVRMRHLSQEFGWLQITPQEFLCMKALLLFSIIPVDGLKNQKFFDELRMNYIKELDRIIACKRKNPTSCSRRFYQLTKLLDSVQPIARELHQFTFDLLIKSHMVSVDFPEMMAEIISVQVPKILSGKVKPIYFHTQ

As to `CCCN1CCC[C@@H]2Cc3nc(N)ncc3C[C@H]21`, the Potency entry in [1], in [2], in assay [3], in assay [4], in assay [5] and in assay [6] was “inactive” in each case.
`CCCCCCCCBr`: the Potency result in assay [1], in assay [2], in assay [3], in assay [4], in [5] and in [6] was “inactive” in each case.
Consider `COC(=O)c1ccc(CBr)cc1`, for which the Potency entry in assay [1], in assay [2], in [3], in assay [4], in assay [5] and in assay [7] was “inactive” throughout. Also, the Potency result in assay [6] and in [10] was “inactive” each time. Besides, the compound was called inactive in assay [8] and in assay [9].
As to `C=CC(=O)OCCN(C)C`, the Potency entry in [1], in [2], in assay [3], in [4], in assay [5] and in [6] was “inactive” in each case.
In the case of `C[C@H]1CCCC(=O)CCC/C=C/c2cc(O)cc(O)c2C(=O)O1`, the Potency entry in assay [1] and in assay [6] was “inactive” each time. Moreover, the Potency in assay [2] was 20.9 µM (active) and 20 µM (active); in [3], 16.6 µM (active) and 22.4 µM (active); in [4], 16.6 µM (active) and 17.8 µM (active); in assay [5] it was 42.1 µM (active); in assay [7], 20.2 µM (active); in [10] it was 52.5 µM (active). Also, the compound was classed as inactive in assay [8] and in [9].
As for `COP(=O)(O)OC`, the Potency entry in assay [1], in [2], in assay [3], in [4], in [5] and in assay [7] was “inactive” throughout. Also, the Potency entry in [6] and in assay [10] was “inactive” throughout. Moreover, the result in [8] and in [9] was inactive.
Consider `c1ccc2c(c1)CCNC2`, for which the Potency result in assay [1], in assay [2], in assay [3], in [4], in assay [5] and in [6] was “inactive” each time.
Take `O=c1[nH]c2ccccc2o1`: the Potency result in [1], in [2], in [3], in assay [4], in assay [5] and in assay [6] was “inactive” throughout.
With `COC(=O)c1ccccc1CS(=O)(=O)NC(=O)Nc1nc(OC)cc(OC)n1`, the Potency result in [1], in assay [2], in assay [3], in [4], in [5] and in assay [6] was “inactive” throughout.
Regarding `O=C(O)C(Br)(Br)Br`, the Potency entry in assay [1], in assay [2], in [3], in assay [4], in assay [5] and in assay [6] was “inactive” in each case.
Turning to `Cc1ccc2cc(C)ccc2c1`, the Potency result in assay [1], in assay [2], in assay [3], in assay [4], in assay [5] and in assay [6] was “inactive” throughout.
`CNC(=O)Oc1ccccc1C(C)C`: the Potency entry in assay [1], in assay [2], in assay [3], in assay [4], in assay [5] and in assay [7] was “inactive” in each case. The Potency result in assay [6] and in assay [10] was “inactive” each time. In addition, the compound was classed as inactive in assay [8] and in [9].
Turning to `CC(C)(O)C(Cl)(Cl)Cl`, the Potency result in assay [1], in [2], in assay [3], in [5] and in assay [6] was “inactive” throughout.
As for `CCSC(=O)Cl`, the Potency result in assay [1], in [2], in assay [4], in [5], in assay [7] and in [6] was “inactive” each time. For the same compound, the Potency entry in [10] is “inactive”.
For the compound `CC(Cc1ccccc1)NCCn1cnc2c1c(=O)n(C)c(=O)n2C` (stereo not drawn), the Potency result in assay [1], in [3], in assay [5] and in assay [6] was “inactive” each time. For the same compound, the Potency in assay [2] is 67.7 µM (active).
Consider `O=C(Cl)/C=C/C(=O)Cl`, for which the Potency result in assay [1], in [2], in [4], in assay [5], in assay [6] and in assay [10] was “inactive” each time. For the same compound, the compound was called inactive in assay [8] and in assay [9].
Turning to `CC(C)N(Cc1ccccc1)C(=O)C(C)(C)C`, the Potency entry in [1], in [5], in assay [7], in assay [6] and in assay [10] was “inactive” throughout. The values for the Potency in [2] and in assay [3] were 61.1 µM (active) and 68.6 µM (active), respectively. In addition, the result in assay [8] and in assay [9] was inactive.
As to `CCCN1CCC[C@@H]2Cc3[nH]ncc3C[C@H]21`, the Potency result in assay [1], in assay [2], in [3], in assay [4], in assay [5] and in assay [6] was “inactive” each time.
In the case of `O=C(Cl)C(Cl)(Cl)Cl`, the Potency result in assay [1], in [2], in assay [4], in [5] and in [6] was “inactive” each time.
Take `CCCCCCCCSC(=O)Oc1cc(Cl)nnc1-c1ccccc1`: the Potency result in assay [1], in assay [5] and in assay [6] was “inactive” each time. Also, the Potency in assay [2] and in assay [3] was 54.5 µM (active) in each case.
For `C=C1C[C@@H]2[C@H](CC[C@]3(C)C(=O)CC[C@@H]23)[C@@]2(C)C=CC(=O)C=C12`, the Potency result in assay [1] and in [6] was “inactive” each time. The Potency in [2] is 7.5 µM (active); in assay [3] it was 11.9 µM (active); in assay [4], 13.3 µM (active).
Turning to `COP(=O)(OC)O/C(C)=C/C(=O)N(C)C`, the Potency result in [1], in assay [2], in assay [3], in assay [4], in assay [5] and in assay [6] was “inactive” each time.
On to `ClC(Cl)(Cl)Cl`, for which the Potency entry in assay [1], in assay [2], in assay [3], in assay [4], in [5] and in [6] was “inactive” throughout.
Consider `O=CCCl`, for which the Potency entry in assay [1], in assay [5] and in assay [6] was “inactive” in each case. Also, the Potency was 19.3 µM (active) in [2], 0.217 µM (active) in assay [3] and 27.3 µM (active) in assay [4].
Consider `C/C=C/CC#N`, for which the Potency entry in [1], in assay [2], in assay [3], in assay [4], in assay [5] and in assay [6] was “inactive” in each case.
As to `O=[N+]([O-])CCO`, the Potency entry in assay [1], in [2], in assay [4], in assay [5] and in assay [6] was “inactive” each time.
Take `ClCCCCl`: the Potency result in assay [1], in assay [2], in assay [3], in [4], in assay [5] and in [6] was “inactive” in each case.
